Reference: ChEMBL document CHEMBL4513216, “Probing the Open Global Health Chemical Diversity Library for Multistage-Active Starting Points for Next-Generation Antimalarials” (ACS Infect Dis, 2020)
In all, about 68,000 compounds went through this assay and about 2,700 (4%) showed an effect of 50% or more. The sample as a whole holds a higher share of strong results than the screen did.

Tested on: Plasmodium berghei
Assay: Screen against P. berghei liver stage (PbLuc), transformed with Luciferase, at 2uM
Type: functional, HepG2
Conditions: tested at 2 uM

Structure (SMILES)	INHIBITION [%]
CCc1nc(C)c(C(=O)N(C)Cc2cnc3ccccn23)o1	52.81
CCn1nc(C)c(CNC(=O)c2nnc3ccccc3n2)c1C	70.37
CCc1cc(=O)n(CC(=O)N2CCCC2)c(-c2ccc(F)cc2)n1	22.13
CN(Cc1noc(C2CC2)n1)C1CCN(Cc2nc(C3CC3)no2)C1 (stereo not drawn)	27.89
CCc1nnc2n1CCN(c1nc(C)cc(N(C)C)n1)C2	62.51
O[C@@H]1C[C@@H](c2nc(-c3ccccc3)no2)N(C2CCOCC2)C1	16.47
CC(=O)NCCCSC1CCN(c2ccccc2Cl)C1=O (stereo not drawn)	68.61
CC(C)c1nc(CN(C)C(=O)c2ccc(CN3CCCCC3)cc2)cs1	0.31
CC(=O)N1CCC2(CC1)COCCN2CCN(C)C	0.04
O=C(CC1CC1)N[C@@H]1CN(Cc2ccco2)C[C@@H]2CCCO[C@@H]21	52.55
O=C(c1ccoc1)N1CCc2ncc(Cn3cccn3)n2CC1	50.17
Cc1noc(CCCC(=O)NC(C)c2cccnc2)n1 (stereo not drawn)	-19.76
Cc1ccc(S(=O)(=O)N[C@H](CO)C(C)C)cc1N(C)C	-94.5
CCc1ncncc1C(=O)NCCNC(=O)c1ccc(C)c(F)c1	-18.39
Cc1ccc(CC(=O)N2Cc3nccn3CC(Cn3cccn3)C2)cc1 (stereo not drawn)	-8.05
Cc1ccccc1S(=O)(=O)NC(=O)C1(c2ccccc2)CCC1	28.54
c1csc(-c2nc(CN3CCOC(Cn4cccn4)C3)cs2)c1 (stereo not drawn)	45.83
C[C@@H]1CN(C(=O)c2cccs2)C[C@]12CCN(CCN(C)C)C2=O	6.12
Cc1nn(C)c(N(C)C)c1CNCc1cccc(Cn2cccn2)c1	50.32
Cc1ccc(CN2C[C@H](OCC3CCN(C)CC3)[C@H]3COC[C@H]32)o1	-14.64
CCc1nc(C2CCCN(C(=O)C3=NN(CC)C(=O)CC3)C2)no1 (stereo not drawn)	53.19
O=C(CN1C=Nc2ccccc2S1(=O)=O)NCCc1cccs1	6.12
CCOc1cccc(NC(=O)c2cnc(C)cn2)n1	29.97

Structure (SMILES)	INHIBITION [%]
CC(=O)Nc1nc(C(=O)N2CCCC(n3nc(C)cc3C)C2)cs1 (stereo not drawn)	-45.23
CN(Cc1nnc(C2CC2)o1)C1CCCN(c2cccnn2)C1 (stereo not drawn)	-15.05
COc1ccc2c(c1)CN(Cc1ccco1)C(=O)CCN2CC(C)(C)O	-35.52
CSCCC(C)(O)CNS(=O)(=O)Cc1cccc(C)c1 (stereo not drawn)	-40.82
CN(C)C(=O)C1OC2(CCN(C(=O)c3ccoc3)CC2)c2ccccc21 (stereo not drawn)	25.43
NC(=O)CC1CC2(CCNCC2)c2cc(F)ccc21 (stereo not drawn)	-8.62
CNc1cc(C2CCCN2Cc2ccc(OCC(=O)O)cc2)ccn1 (stereo not drawn)	29.06
CN(C)C(C(=O)N1CCC(N2CCSCC2)CC1)c1ccccc1F (stereo not drawn)	4.18
COCCNC(=O)N1CC(Cc2ccccc2F)C1	-41.64
O=C(CCc1cccc(F)c1F)N1CCCC(n2cncn2)C1 (stereo not drawn)	-19.35
COCCc1noc(CN2CCOC(Cn3nc(C)cc3C)C2)n1 (stereo not drawn)	-85.26
COCCN1CCC2(CC1)CN(C(=O)Cc1cccnc1)CCO2	35.89
COCCN(Cc1cnn(C)c1)C(=O)C1COc2c(cccc2OC)C1 (stereo not drawn)	72.05
Cc1nc2ccc(Cl)cn2c1CN1CCN(S(=O)(=O)N2CCCC2)CC1	-21.9
CC[C@@H]1N(Cc2ccncc2)CCC[C@]12CCC(=O)N2CCOC	28.86
Cc1ccc(C(=O)NCCNC(=O)c2cncnc2C(C)C)cc1F	57.34
O=C(COC[C@]12COC[C@H]1CN(C1CCC1)C2)N1CCCC1	-37.65
Cn1cc(C(=O)CC2CCCN2C(=O)c2ccncc2F)cn1 (stereo not drawn)	-5.09
O=C(c1ccccn1)N(CCO)Cc1cc(Br)ccc1F	-46.83
CCCS(=O)(=O)N1CCC2(CC1)CN(c1ccccn1)CCO2	72.41
CS(=O)(=O)NCc1cnc2n1CCN(Cc1ccsc1)CC2	-75.39
COc1ccc(C2(C(=O)N3C[C@@H](C(=O)O)[C@H](C(C)C)C3)CC2)cc1	17.2
O=S1(=O)NC(C2CCN(Cc3ccccn3)CC2)Nc2ccccc21 (stereo not drawn)	30.31

Structure (SMILES)	INHIBITION [%]
CCNC(=O)c1ncn2c1CN(C)S(=O)(=O)c1ccccc1-2	-64.43
Cc1nc(CN2C[C@@H]3CCCO[C@@H]3[C@H](N(C)C(C)C)C2)cs1	-20.01
CO[C@H]1CN(C(=O)c2cccc(C)n2)CC[C@@]12CCCO2	19.91
Cc1nc(N2CCN(S(C)(=O)=O)CC2)cc(-n2cnc(C)c2C)n1	43.32
CCn1c2c(ccc1=O)CC(N)CC2 (stereo not drawn)	13.38
O=C(CC1C=CCC1)N1CCc2ncnc(NCc3ccon3)c2CC1 (stereo not drawn)	42.26
O=C(c1ccccc1)N1CCN(CC2CCOc3ccccc3C2)CC1 (stereo not drawn)	1.88
Cc1cc(N2CCN(Cc3ccccc3)CC(O)C2)cc(C)n1 (stereo not drawn)	74.94
CN(C)CC(=O)N1CC2(CCN(S(=O)(=O)c3ccccc3)C2)C1	39.51
CCc1n[nH]c(C2CN(C(=O)c3cc4c(s3)CCCC4)CCO2)n1 (stereo not drawn)	20.28
CN(Cc1ccc(F)cc1)C(=O)Cn1nc(-c2ccc(F)cc2)oc1=O	-10.54
Cc1nc(C)n(CC(C)C(=O)N2CCC(NS(C)(=O)=O)CC2)n1 (stereo not drawn)	5.85
CCS(=O)(=O)c1ccccc1N1CCC(NC(=O)NC2CCCC2)CC1	64.71
CN(Cc1ccccn1)C(C(=O)O)c1ccc2c(c1)OCO2 (stereo not drawn)	13.86
COCCN(C/C=C/c1ccccc1)Cc1ncc[nH]1	-14
Cc1cc(F)ccc1NS(=O)(=O)c1cc2c(c(C(=O)O)c1)OCCO2	-1.02
COc1cccc(CN2CCCC2c2c(C)nn(C)c2C)c1 (stereo not drawn)	61.53
CC(Cn1cccn1)NCc1nc(-c2ccc3c(c2)OCO3)no1 (stereo not drawn)	-35.26
COc1cc(Cl)c(NC(=O)NCCn2cccc2)cc1OC	-23.44
c1ccc(CCN2CCCC2c2cccc(Nc3nccs3)n2)cc1 (stereo not drawn)	30.29
O=C(N1CCCC1)N1CCc2onc(COc3cccnc3)c2C1	11.79
Cc1ccc(-n2cnnn2)cc1NCC(=O)Nc1cc(F)ccc1F	19.95
